Compound activity as filed in PubChem BioAssay.
TGFb SMAD3 inh: inhibitors of TGF-b signaling; HepG2 CAGA-GFP TGF-b/SMAD3 reporter, GFP fluorescence, 18 h; TGF-beta stimulated, 500 pg/mL final; Potency, µM (highest dose often 46.1 µM), inactives show at the top dose activity, negative = inhibition, most hits filed as inhibitors; hit rate 1.2% among 410,000; AID 588855; further: on the % scale 0 is the no-effect control and ±100 the full control effect; nearly all actives have a fitted effect of over 65% in size
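First, reporter cells (HEPG2 CAGA-GFP) rested 2 h at 37 degrees C. Next, compounds were pinned in and TGF-beta added to 500 pg/mL final. After 18 h, GFP was imaged per cell and summed per well.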
S2 tox: reduces viability in counter-screen for ATXN expression inhibitors; S2 cells (HEK-293 line with an ATXN2-luciferase reporter) viability, CellTiter-Fluor protease fluorescence, 24 h; Potency, µM (highest dose often 56.7 µM), hits mostly cytotoxic; hit rate 0.49% among 400,000; further: nearly all actives have a fitted effect of over 40% in size
HepG2 tox: kills HepG2 cells in TGF-b inhibitor counter-screen. HepG2 CAGA-GFP viability, ATP luminescence, 18 h. Potency, µM (top dose mostly 46.1 µM), inactives show top-dose activity change, negative = cytotoxicity, most hits filed as cytotoxic. hit rate 0.76% among 410,000. AID 588856
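CellTiter-Glo luminescence gave cytotoxicity after 18 hours at 37 degrees C. The cells were HepG2 CAGA-GFP in 1% FBS DMEM, stimulated with 500 pg/mL TGF-beta after compound addition. %Activity was normalised to no-cell wells (complete cell-killing) and DMSO (no toxicity), and curves were fitted and classified.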
ATXN2 expr inh: ATXN2 expression inhibition. hit rate 0.72% among 360,000. Potency, µM (highest dose often 57 µM), for the others: at the highest dose activity change, negative = inhibition, most hits filed as inhibitors. HEK-293 ATXN2-luciferase reporter, luminescence, 24 h. AID 1745845; further: on the % scale 0 is the no-effect control and ±100 the full control effect; nearly all actives have a fitted effect of over 55% in size
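ATXN2-luciferase reporter cells (luciferase flanked by upstream and downstream ATXN2 gene portions) were treated 24 h at 37 °C with compounds at up to 57 uM. SteadyGlo luminescence gave expression; GF-AFC fluorescence gave viability.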
KB-3-1 tox: KB-3-1 parental cell cytotoxicity | KB-3-1 viability, CellTiter-Glo ATP luminescence, 72 h | Potency, µM (top dose mostly 46.1 µM), hits mostly cytotoxic | hit rate 1.4% among 400,000; further: on the % scale 0 is the no-effect control and ±100 the full control effect; nearly all actives have a fitted effect of over 60% in size
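Parental KB-3-1 adenocarcinoma cells in phenol-red-free DMEM with 10% FBS were pin-treated with compounds at several concentrations, incubated 72 h at 37 °C, and viability read by CellTiter-Glo luminescence; concentration-effect curves were fitted after normalization.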
KB-V1 MDR tox: KB-V1 MDR subline cytotoxicity; KB-V1 MDR cells viability, CellTiter-Glo, 72 h; Potency, µM (doses to about 46.1 µM), hits mostly cytotoxic; hit rate 3.4% among 400,000; further: on the % scale 0 is the no-effect control and ±100 the full control effect; nearly all actives have a fitted effect of over 60% in size
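Readout: CellTiter-Glo luminescence, 10 min after addition. Cells: KB-V1 MDR subline, 72 h at 37 degrees C with compound. Analysis: corrected, normalized data fitted to concentration-effect curves.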
Active calls of the source: *; i = inactive; ? = inconclusive; . = no result shown; ! = not confirmed by another sample. In the library only some 5.9% were active in any assay of this set; here they are far more common. The call rests on the fitted dose curve; in most records, active means well fitted curve in the direction sought with a large enough effect; inconclusive means small, poorly fitted or top-dose-only effect, or another doubt; inactive means no such curve, though single readings can be large; an effect the other way counts as inactive or inconclusive. Potency means the concentration at half of the fitted maximal effect.

SMILES | TGFb SMAD3 inh | S2 tox | HepG2 tox | ATXN2 expr inh | KB-3-1 tox | KB-V1 MDR tox
CCOC(=O)N1CCC(N(C(=O)Nc2ccccc2)C(C)CC)CC1 (stereo not drawn) | -26% | i | 0% | -5% | i | 15µM*
Cc1ccc(/C=C(\C#N)c2nn(-c3ccccc3)c(N)c2C#N)cc1 | ? | i | -2% | 6% | i | 21µM*
Cc1ccc(N=C2NC(=O)/C(=C/c3cn(C)c4ccccc34)S2)cc1C | 30% | i | -6% | -21% | ? | ?
Cc1cc(-c2ccc(C)c(S(=O)(=O)NCc3cccs3)c2)on1 | 0% | . | -18% | . | ? | ?
COc1ccc(C)cc1NC(=O)C1CCN(S(=O)(=O)c2ccc3[nH]c4c(c3c2)CCCCC4)CC1 | ? | . | 15% | . | i | i
COc1ccc(-n2c(SCC(=O)Nc3cc(C)on3)nc3ccccc3c2=O)cc1Cl | -3% | i | -15% | -17% | ? | ?
COc1ccc(N2CCN(c3oc(-c4ccccc4C)nc3S(=O)(=O)c3ccccc3)CC2)cc1 | ? | . | -6% | . | i | i
CC(=O)Nc1ccc(Nc2cc(C(C)C)nc3c(-c4ccccc4)c(C)nn23)cc1 | ? | ? | -108% | ? | 5.8µM* | i
CN1CCCC(n2nc(Cc3ccc(Cl)cc3)c3ccccc3c2=O)CC1 (stereo not drawn) | -1% | 32µM*! | -41% | 35µM*! | 6.5µM* | ?
CC(C)c1ccc(C2NC(=O)NC3=C2CCc2ccccc23)cc1 (stereo not drawn) | ? | i | -45% | -18% | 15µM* | 18µM*
COc1ccc2nc(C)cc(SCC(=O)Nc3c(C)cc(C)cc3C)c2c1 | -16% | i | -5% | -2% | i | 13µM*
CC(C)C(NS(=O)(=O)c1cccc2nsnc12)C(=O)N1CCc2ccccc2C1 (stereo not drawn) | -7% | i | -18% | -3% | i | 18µM*
Cc1ccc(SCC(=O)OCC(=O)NCCNC(=O)COC(=O)CSc2ccc(C)c(C)c2)cc1C | 12% | i | -37% | 2% | 0.0052µM* | i
CN(CC(=O)Nc1cccc(F)c1)C(=O)c1cccc(S(=O)(=O)N2CCN(c3ccc(F)cc3)CC2)c1 | 13µM* | i | -29% | ? | ? | i
Cc1ccccc1Cc1c(C)nc2c(C(=O)N3CCN(Cc4ccc5c(c4)OCO5)CC3)cnn2c1C | -14% | i | -14% | -11% | i | 8.2µM*
CC(CC(=O)Nc1ccc2c(c1)c(=O)n(C)n2-c1ccccc1)c1ccccc1 (stereo not drawn) | -1% | ? | 2% | 6% | 4.6µM* | 10µM*
O=C(Nc1cc2c(cc1Cl)OCCCO2)c1ccc(F)cc1 | -3% | i | -4% | 48% | i | 16µM*
Cn1c(=O)c2c(nc(N3CCCCCC3)n2Cc2cccc3ccccc23)n(C)c1=O | 15% | i | 10% | -10% | 18µM* | ?
Cc1cc(C(=O)N/N=C/c2cc(Br)ccc2OC(=O)c2ccccc2)n[nH]1 | -21% | i | -35% | 27µM* | i | i
O=C(NCCCc1nc2ccccc2n1CCCOc1ccccc1)C1CCCCC1 | -4% | . | -7% | . | i | ?
CCc1ccc(NS(=O)(=O)c2ccc3c(c2)oc(=O)n3C)cc1 | -10% | i | -16% | -16% | i | i
COCCn1c(/C=C/c2ccccc2)nc2ccccc21 | -12% | i | -42% | 75% | i | ?
COc1ccc([N+](=O)[O-])cc1NC(=O)C(C)OC(=O)Cc1ccc(OC)c(OC)c1 (stereo not drawn) | 0% | ? | 7% | -7% | i | 15µM*
COc1ccc(Cl)cc1NC(=O)Cn1nnc(C(=O)NCc2cccs2)c1N | -21% | ? | -23% | -21% | 7.3µM* | ?
CCOC(=O)C1CCN(CC(=O)Nc2cc(C)c3c(=O)oc4ccccc4c3n2)CC1 | -19% | i | -20% | -1% | i | i
CCOc1ccc(-c2ccc(SC)nn2)cc1 | 17% | i | 13µM* | ? | ? | 12µM*
